This is an account of results in PubChem BioAssay (NCATS).

Records with an inconclusive call do not appear. Entries that show only a call come without a potency. Active and inactive are the calls of the source. Calls follow the shape of the dose curve; as a rule, active = well fitted curve in the direction sought with a large enough effect; inconclusive = small, poorly fitted or top-dose-only effect, or another doubt; inactive = no such curve, though single readings can be large; an effect the other way counts as inactive or inconclusive.

One assay is described as follows: NS1 protein of Zika virus - qHTS assay to identify small molecule inhibitors in human HEK 293 cells (AID 1347053). Also: nearly all actives have a fitted effect of over 55% in size. As to conditions: HEK293 ZIKV MR766 infection, NS1 TR-FRET, 24 h; series mostly up to 46.1 µM. The method, boiled down:
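TR-FRET signal from two anti-ZIKV NS1 antibodies quantified NS1 in HEK 293 cells 24 h after MR766 infection at MOI = 0.5; compounds were added 1 h before virus. Uninfected cells and infected cells defined the NS1 normalization range.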
(qHTS replaces the single test concentration by a dilution series.)
On to `COC(=O)C1=C(C)NC(C)=C(C(=O)O[C@@H]2CCCN(Cc3ccccc3)C2)[C@@H]1c1cccc([N+](=O)[O-])c1`, for which the Potency entry is “inactive”. Same read-out and setting: the same measure for `Cc1onc(-c2c(Cl)cccc2Cl)c1C(=O)N[C@@H]1C(=O)N2[C@@H]1SC(C)(C)[C@@H]2C(=O)O`: “inactive”; for `CCCCOc1cc(C(=O)NCCN(CC)CC)c2ccccc2n1`: “inactive”; for `COC(=O)CCc1ccc(OCC(O)CNC(C)C)cc1` (centres undefined): “inactive”. Same read-out and setting: with `CNCCC=C1c2ccccc2CCc2ccccc21` the entry was “inactive”; with `CN1CCN(C(c2ccccc2)c2ccccc2)CC1`, “inactive”; with `CC1(C)O[C@@H]2C[C@H]3[C@@H]4C[C@H](F)C5=CC(=O)C=C[C@]5(C)[C@H]4[C@@H](O)C[C@]3(C)[C@]2(C(=O)CO)O1`, “inactive”.

As to `CC1=C(C(=O)O)N2C(=O)[C@@H](NC(=O)[C@H](N)c3ccc(O)cc3)[C@H]2SC1`, the Potency entry is “inactive”. The same measure, in the same setting: with `CCCCCCCCCCCCCCNCCO` the entry was “inactive”; with `O=c1[nH]c(=O)n([C@H]2CCCO2)cc1F`, “inactive”. Take `C=C(CC)C(=O)c1ccc(OCC(=O)O)c(Cl)c1Cl`: the Potency result is “inactive”. Same read-out and setting: with `CC1(C)OC[C@@H](COC(=O)CCc2ccc(OC[C@@H](O)CNCCNC(=O)N3CCOCC3)cc2)O1` the entry was “inactive”; with `CC(=O)c1ccc2c(c1)N(CCCN1CCC(CCO)CC1)c1ccccc1S2`, “inactive”. Same read-out and setting: with `CCC(C(=O)OCCN(CC)CC)c1ccccc1` (centres undefined) the entry was “inactive”; with `Cc1ccc(Nc2c(F)cccc2Cl)c(CC(=O)O)c1`, “inactive”. On the same count and under the same terms, the same measure for `Nc1ccc(C(=O)Nc2ccccc2N)cc1`: “inactive”; for `COc1c(C)c2c(c(O)c1C/C=C(\C)CCC(=O)O)C(=O)OC2`: “inactive”. On to `Cc1nc2n(c(=O)c1CCN1CCC(c3noc4cc(F)ccc34)CC1)CCC[C@H]2O`, for which the Potency result was “inactive”.

As for `NC[C@H]1O[C@H](O[C@H]2[C@H](O)[C@@H](O[C@H]3O[C@H](CO)[C@@H](O)[C@H](N)[C@H]3O)[C@H](N)C[C@@H]2N)[C@H](N)[C@@H](O)[C@@H]1O`, the Potency entry is “inactive”.

A further assay in a line: qHTS of pediatric cancer cell lines to identify multiple opportunities for drug repurposing: Primary screen for TC32 cells (AID 1347089). Also: nearly all actives have a fitted effect of over 60% in size. Also: potency is read from the fitted curve at half-maximal effect. To be noted: TC32 Ewing sarcoma viability, CellTiter-Glo luminescence, 48 h; series mostly up to 45.8 µM. In outline:
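qHTS, TC32, 48 h drug treatment, CellTiter-Glo luminescence as a proxy for metabolically active cells; primary top concentration 46 µM (MIPE 11-pt, NPC 8-pt); confirmatory 11-pt.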
Consider `CNC(=O)CN(CCN(CCN(CC(=O)[O-])CC(=O)NC)CC(=O)[O-])CC(=O)[O-].O.[Gd+3]`, for which the Potency result is “inactive”. Regarding `COCc1c(C(C)C)nc(C(C)C)c(/C=C/[C@@H](O)C[C@@H](O)CC(=O)O)c1-c1ccc(F)cc1`, the Potency is 1490 nM (active).

Consider `C[C@]12C=CC(=O)C=C1[C@@H](F)C[C@@H]1[C@@H]2[C@@H](O)C[C@@]2(C)[C@H]1CC[C@]2(O)C(=O)CO`, for which the Potency result was “inactive”.

As to `CC(=O)[C@H]1CC[C@H]2[C@@H]3C[C@H](C)C4=CC(=O)CC[C@]4(C)[C@H]3[C@@H](O)C[C@]12C`, the Potency result was “inactive”. Consider `COc1ccc(C2C(=O)c3ccccc3C2=O)cc1`, for which the Potency entry is “inactive”.

For the compound `Cc1ccccc1C(=O)Nc1ccc(C(=O)N2CCCC(N(C)C)c3ccccc32)cc1` (centres undefined), the Potency entry was “inactive”. In the case of `CCn1cc(C(=O)O)c(=O)c2cnc(N3CCCC3)nc21`, the activity change, negative = cytotoxic was 4.83% [at 9.17 µM] (inactive). For `COc1ccc(OC)c(C(O)CNC(=O)CN)c1` (centres undefined), the Potency entry was “inactive”. With `CN1CCC[C@@H]1c1cccnc1`, the Potency entry was “inactive”. Consider `OC[C@H]1O[C@@H](n2cnc3c(=S)nc[nH]c32)[C@H](O)[C@@H]1O`, for which the Potency was 1670 nM (active). Take `CC(=O)OCC(=O)[C@@]12OC(C)(C)O[C@@H]1C[C@H]1[C@@H]3C[C@H](F)C4=CC(=O)C=C[C@]4(C)[C@@]3(F)[C@@H](O)C[C@@]12C`: the Potency entry is “inactive”. In the case of `Cc1cc2c(cc1CC(=O)c1sccc1S(=O)(=O)Nc1onc(C)c1Cl)OCO2`, the Potency result was “inactive”. The same measure, in the same setting: the same measure for `CC(C)(C)NC(=O)[C@@H]1CN(Cc2cccnc2)CCN1C[C@@H](O)C[C@@H](Cc1ccccc1)C(=O)N[C@H]1c2ccccc2C[C@H]1O`: “inactive”; for `COC(=O)C1=C(C)NC(C)=C(C(=O)O[C@@H]2CCCN(Cc3ccccc3)C2)[C@@H]1c1cccc([N+](=O)[O-])c1`: “inactive”. The same measure, in the same setting: with `Cc1onc(-c2c(Cl)cccc2Cl)c1C(=O)N[C@@H]1C(=O)N2[C@@H]1SC(C)(C)[C@@H]2C(=O)O` the entry was “inactive”; with `CCCCOc1cc(C(=O)NCCN(CC)CC)c2ccccc2n1`, “inactive”; with `COC(=O)CCc1ccc(OCC(O)CNC(C)C)cc1` (centres undefined), “inactive”. For `CN1CCN(C(c2ccccc2)c2ccccc2)CC1`, the Potency entry was “inactive”. Still for that read-out and setting: the same measure for `CC1(C)O[C@@H]2C[C@H]3[C@@H]4C[C@H](F)C5=CC(=O)C=C[C@]5(C)[C@H]4[C@@H](O)C[C@]3(C)[C@]2(C(=O)CO)O1`: “inactive”. On to `CC(C)n1nc(-c2cc3cc(O)ccc3[nH]2)c2c(N)ncnc21`, for which the Potency is 2100 nM (active). With `CC1=C(C(=O)O)N2C(=O)[C@@H](NC(=O)[C@H](N)c3ccc(O)cc3)[C@H]2SC1`, the Potency result is “inactive”. Still for that read-out and setting: the same measure for `CCCCCCCCCCCCCCNCCO`: “inactive”; for `O=c1[nH]c(=O)n([C@H]2CCCO2)cc1F`: “inactive”; for `CC1(C)OC[C@@H](COC(=O)CCc2ccc(OC[C@@H](O)CNCCNC(=O)N3CCOCC3)cc2)O1`: “inactive”. In the case of `CC(=O)c1ccc2c(c1)N(CCCN1CCC(CCO)CC1)c1ccccc1S2`, the Potency entry is “inactive”. On to `CCC(C(=O)OCCN(CC)CC)c1ccccc1` (centres undefined), for which the Potency entry was “inactive”. Same read-out and setting: with `Cc1ccc(Nc2c(F)cccc2Cl)c(CC(=O)O)c1` the entry was “inactive”. In the case of `COc1c(C)c2c(c(O)c1C/C=C(\C)CCC(=O)O)C(=O)OC2`, the Potency is 664 nM (active). Still for that read-out and setting: the same measure for `Cc1nc2n(c(=O)c1CCN1CCC(c3noc4cc(F)ccc34)CC1)CCC[C@H]2O`: “inactive”; for `NC[C@H]1O[C@H](O[C@H]2[C@H](O)[C@@H](O[C@H]3O[C@H](CO)[C@@H](O)[C@H](N)[C@H]3O)[C@H](N)C[C@@H]2N)[C@H](N)[C@@H](O)[C@@H]1O`: “inactive”.
